The structures appear in SMILES notation. Where “and” joins values, the source holds several entries; their conditions need not be identical. Equal values may be shown once. Results filed as inconclusive are left out. A structure can be active in one record and inactive in another. Calls of active or inactive are those of the source. Calls follow the shape of the dose curve; as a rule, active = well fitted curve in the direction sought with a large enough effect; inconclusive = small, poorly fitted or top-dose-only effect, or another doubt; inactive = no such curve, though single readings can be large; an effect the other way counts as inactive or inconclusive.

Assay [1] deals with Glutathione peroxidase 1 (Homo sapiens) (UniProt P07203). Kind of assay: Primary qHTS Assay for Inhibitors of Recombinant Selenoprotein Glutathione Peroxidase 1 (GPX1) (AID 1845191). Also: nearly all actives have a fitted effect of over 65% in size. As to activity, negative = inhibition: % is scaled to controls: 0 for no effect and ±100 for the full control effect. Summed up: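 Recombinant GPX1 (10 nM final) was preincubated with compound for 30 min at room temperature, then reacted with 1 mM GSH, 0.5 mM CHP, 0.5 mM NADPH and 100 nM glutathione reductase; NADPH fluorescence (340/450 nm) was read at 0 and 15 min.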
Glutathione peroxidase 1 (Homo sapiens), sequence (P07203 whole entry, looked up): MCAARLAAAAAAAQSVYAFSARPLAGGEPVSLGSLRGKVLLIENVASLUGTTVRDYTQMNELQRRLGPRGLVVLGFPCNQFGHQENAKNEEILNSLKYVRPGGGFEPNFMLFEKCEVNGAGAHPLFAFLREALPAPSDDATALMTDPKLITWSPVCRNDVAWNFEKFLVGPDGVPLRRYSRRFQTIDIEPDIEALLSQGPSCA
A general note: Quantitative high-throughput screening tests each substance at several concentrations.

Assay [2] concerns the target Phospholipid hydroperoxide glutathione peroxidase GPX4 (Homo sapiens) (UniProt P36969). The assay can be described thus: Primary qHTS Assay for Inhibitors of Recombinant Selenoprotein Glutathione Peroxidase 4 (GPX4) (AID 1845192). Also: nearly all actives have a fitted effect of over 65% in size. Also: potency is read from the fitted curve at half-maximal effect. As to activity change, negative = inhibition: series mostly up to about 50 µM; % is scaled to controls: 0 for no effect and ±100 for the full control effect. Summed up:
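GR-coupled readout: 100 nM GR, 1 mM GSH, 0.5 mM NADPH; NADPH fluorescence (ex 340/em 450 nm) read at t=0 and after 15 min RT. GPX4 200 nM, preincubated 30 min with compound; substrate 0.5 mM CHP.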

Assay [3] is described as follows: Quantitative High-Throughput drug screen in 47 multiple myeloma cell lines against the NCATS MIPE library collection: FR4_PLB cell viability assay (AID 1918924; also: nearly all actives have a fitted effect of over 35% in size; also: potency is read from the fitted curve at half-maximal effect). Summed up: (§1)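 Viability readout: CellTiter-Glo luminescence following 5 min room-temperature incubation with reagent. Prior exposure: 48 h, 37C, humidified 5% CO2, 500 cells per well.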
Assay [4] in a line: Quantitative High-Throughput drug screen in 47 multiple myeloma cell lines against the NCATS MIPE library collection: Delta47_JCRB cell viability assay (AID 1918925; also: nearly all actives have a fitted effect of over 45% in size; also: potency is read from the fitted curve at half-maximal effect). Summed up:
(§2)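 CellTiter-Glo ATP luminescence gave viability after 48 h compound treatment at 37C of 500 multiple myeloma cells per well. Normalisation used DMSO-only wells as 100% and media-only wells as 0% viability; primary qHTS of approved and investigational drugs.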

A short description of assay [5]: Quantitative High-Throughput drug screen in 47 multiple myeloma cell lines against the NCATS MIPE library collection: EJM_DSMZ cell viability assay (AID 1918926; also: nearly all actives have a fitted effect of over 30% in size; also: potency is read from the fitted curve at half-maximal effect). The procedure, abridged: as §2
Assay [6] is described as follows: Quantitative High-Throughput drug screen in 47 multiple myeloma cell lines against the NCATS MIPE library collection: ARD_JJKsccE7 cell viability assay (AID 1918929; also: potency is read from the fitted curve at half-maximal effect). Summed up: as §2
Assay [7] can be described thus: Quantitative High-Throughput drug screen in 47 multiple myeloma cell lines against the NCATS MIPE library collection: Karpas620_DSMZ cell viability assay (AID 1918959). Also: nearly all actives have a fitted effect of over 30% in size. Also: potency is read from the fitted curve at half-maximal effect. The procedure, abridged:
as §1

A short description of assay [8]: Quantitative High-Throughput drug screen in 47 multiple myeloma cell lines against the NCATS MIPE library collection: KMM1_JCRB cell viability assay (AID 1918960). Also: nearly all actives have a fitted effect of over 30% in size. Also: potency is read from the fitted curve at half-maximal effect. Summed up:
(§3)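 Here, 48 h treatment with MIPE 4.0 agents at 37 °C preceded an ATP luminescence read. Plating density was 500 cells per well.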

Assay [9] is described as follows: Quantitative High-Throughput drug screen in 47 multiple myeloma cell lines against the NCATS MIPE library collection: AMO1_DSMZ cell viability assay (AID 1918927; also: nearly all actives have a fitted effect of over 30% in size; also: potency is read from the fitted curve at half-maximal effect). Summed up: as §2
The nature of assay [10]: Quantitative High-Throughput drug screen in 47 multiple myeloma cell lines against the NCATS MIPE library collection: ARP1_JJKsccF8 cell viability assay (AID 1918928; also: nearly all actives have a fitted effect of over 40% in size; also: potency is read from the fitted curve at half-maximal effect). Summed up: as §3
Assay [11] has as its target Luciferin 4-monooxygenase (Photinus pyralis) (UniProt P08659). The assay can be described thus: Primary firefly luciferase (FLuc) qHTS assay for identification of artifact compounds. (AID 1845220). Also: nearly all actives have a fitted effect of over 60% in size. The procedure, abridged:
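Reaction readout was CCD-imaged luminescence, taken 5 min after adding 10 nM purified firefly enzyme to compound-treated wells holding 10 uM luciferin and ATP in pH 7.6 buffer.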

Assay [12] in a line: Primary fluorescence-based thiol-reactive (MSTI) qHTS assay for identification of artifact compounds. (AID 1845221).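 Also: series mostly up to about 54 µM; thiol-reactive compounds lower the probe fluorescence signal; nearly all actives have a fitted effect of over 65% in size.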 Summed up: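 qHTS titration of compound; 4 uM MSTI, PBS pH 7.4, 2% DMSO; 1 h RT, dark; fluorescence 525/598 nm; normalized to Acetyl-MSTI and MSTI; 4-parameter Hill fit.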
The test system of assay [13] is Nanoluciferase (engineered Oplophorus gracilirostris luciferase). The assay can be described thus: Primary Nanoluciferase (NLuc) qHTS assay for identification of artifact compounds. (AID 1845222).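 Also: NLuc secreted into diluted conditioned medium of S16 cells; series mostly up to about 54 µM; 0% = DMSO and -100% = no enzyme.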 The procedure, abridged:
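Concentration-response data were obtained by luminescence after 5 min with Nano-Glo substrate at 1:100. The enzyme was diluted S16 NLuc-expressing cell medium, preincubated with compound for 15 min at RT. Curves were fitted with a 4-parameter Hill model.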

Assay [14] can be described thus: Primary redox qHTS assay for identification of artifact compounds. (AID 1845223). Summed up: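 Amplex Red (25 uM) and HRP (250 mU/mL) in HBSS, with compounds for 15 min, then 250 uM DTT for 30 min, room temperature, dark. Fluorescence 525/598 nm read; normalized to DMSO and 10 uM DA3003; Hill fit.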

Phospholipid hydroperoxide glutathione peroxidase GPX4 (Homo sapiens), sequence (P36969 whole entry, looked up): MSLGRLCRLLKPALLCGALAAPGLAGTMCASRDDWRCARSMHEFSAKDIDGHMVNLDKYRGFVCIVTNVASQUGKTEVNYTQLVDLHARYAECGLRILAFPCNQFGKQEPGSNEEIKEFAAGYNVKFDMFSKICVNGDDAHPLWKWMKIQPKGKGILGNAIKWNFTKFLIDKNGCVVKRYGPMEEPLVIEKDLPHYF

Turning to `c1cc(CN2CCCNCCNCCCNCC2)ccc1CN1CCCNCCNCCCNCC1`, the Potency entry in assay [1], in assay [2], in [3], in assay [4], in [5] and in assay [6] was “inactive” each time. The Potency entry in assay [7] and in assay [8] was “inactive” throughout.
Turning to `c1ccc(CNc2nc(NCc3ccccc3)c3ccccc3n2)cc1`, the Potency entry in assay [1] and in assay [2] was “inactive” each time. Moreover, the Potency was 23.5 µM (active) in assay [3]; 7.43 µM (active) in assay [4]; 18.7 µM (active) in assay [5]; 8.33 µM (active) in [9]; 5.26 µM (active) in assay [7]; 4.69 µM (active) in assay [8].
With `CCCc1nc(C(C)(C)O)c(C(=O)O)n1Cc1ccc(-c2ccccc2-c2nn[nH]n2)cc1`, the Potency entry in assay [1], in assay [3], in [4], in assay [9], in assay [10] and in assay [6] was “inactive” throughout. The Potency result in assay [7] and in assay [8] was “inactive” throughout. In addition, the Potency result in assay [2] is “inactive and 17.8 µM (active)”.
Regarding `OC[C@H]1OC(O)C[C@@H](O)[C@H]1O` (some centres undefined), the Potency entry in assay [1], in assay [2], in assay [3], in assay [5], in assay [10] and in assay [7] was “inactive” each time.
For `Nc1ccn(C[C@@H](CO)OCP(=O)(O)O)c(=O)n1`, the activity, negative = inhibition in assay [1] is -28.5% [at 0.4 µM] (inactive) and -6.08% [at 9.52 µM] (inactive). The activity change, negative = inhibition in [2] was 4.75% [at 0.409 µM] (inactive) and -14.5% [at 9.73 µM] (inactive). In addition, the Potency result in assay [3], in assay [4], in assay [9], in assay [10] and in [8] was “inactive” throughout.
On to `CCCCC(=O)O[C@]1(C(=O)CO)[C@@H](C)C[C@H]2[C@@H]3CCC4=CC(=O)C=C[C@]4(C)[C@@]3(F)[C@@H](O)C[C@@]21C`, for which the Potency result in assay [1], in [2], in assay [3], in assay [5], in [9] and in [7] was “inactive” in each case.
Take `COc1ccc(C=Cc2cc(OC)c(OC)c(OC)c2)cc1NC(=O)[C@H](N)CO`: the Potency entry in [1] and in assay [2] was “inactive” in each case. Further, the Potency is 0.0105 µM (active) in [5], 0.0053 µM (active) in assay [10] and 0.0118 µM (active) in assay [6].
For `C[C@H](CCC(=O)O)[C@H]1CCC2C3C[C@H](O)[C@@H]4C[C@H](O)CC[C@]4(C)C3CC[C@@]21C` (some centres undefined), the Potency entry in assay [1], in assay [2], in assay [3], in assay [5], in [9] and in assay [10] was “inactive” in each case. The Potency result in [7] and in assay [8] was “inactive” throughout.
On to `COc1cc(O)c2c(c1)C1OC1C[C@H](O)[C@H](O)C(=O)C=CC[C@H](C)OC2=O` (some centres undefined), for which the Potency result in assay [1] and in [2] was “inactive” throughout. The Potency was 3.32 µM (active) in assay [3]; 7.43 µM (active) in [5]; 2.96 µM (active) in [9]; 4.69 µM (active) in assay [10]; 5.9 µM (active) in assay [6]; 2.64 µM (active) in assay [7].
For `CC(C=CC=C(C)C=CC1=C(C)CCCC1(C)C)=CC=CC=C(C)C=CC=C(C)C=CC1=C(C)CCCC1(C)C`, the values for the outcome in assay [1] and in assay [2] were “inactive [at 0.4 µM]” and “inactive [at 0.409 µM]”, respectively. For the same molecule, the results for the Potency in assay [5], in assay [9] and in assay [7] were 6.62 µM (active), 20.9 µM (active) and 20.9 µM (active), respectively. The Potency result in [8] was “inactive”.
Turning to `CC(Oc1ccc(O)cc1)(P(=O)(O)O)P(=O)(O)O`, the Potency result in [1], in [2], in [5], in assay [10], in assay [7] and in [8] was “inactive” in each case.
With `COc1cc(OC)c(NC(=O)Nc2cc(C)on2)cc1Cl`, the Potency result in assay [1], in assay [2], in assay [3], in assay [9], in [10] and in assay [7] was “inactive” in each case. The Potency entry in assay [8] was “inactive”.
Regarding `C[C@@H]1C(=O)O[C@H]2CC34[C@H]5C[C@@H](C(C)(C)C)C36[C@H](OC(=O)[C@@H]6O)O[C@@]4(C(=O)O5)[C@]21O` (some centres undefined), the Potency result in [1], in [2], in assay [3], in [5], in assay [9] and in assay [10] was “inactive” in each case. Besides, the Potency result in [6] and in assay [7] was “inactive” in each case.
Consider `COc1ccc(C[C@@H](C)[C@@H](C)Cc2ccc(OC)c(OC)c2)cc1OC`, for which the Potency result in assay [1] and in assay [2] was “inactive” throughout. Further, the results for the Potency in assay [3] and in assay [8] were 0.118 µM (active) and 0.235 µM (active), respectively.
On to `Cc1ccccc1C(=O)Nc1ccc(C(=O)N2CCCC(O)c3cc(Cl)ccc32)c(C)c1` (centres undefined), for which the Potency entry in [1], in assay [11], in assay [12], in assay [14], in assay [3] and in assay [4] was “inactive” in each case. Moreover, the Potency entry in assay [10] and in assay [7] was “inactive” throughout. In addition, the molecule was classed as inactive in assay [13]. Moreover, the Potency in [5] was 20.9 µM (active).
As for `O=C1CSC(=O)N1C(CCc1ccncc1)COc1ccc(-c2cccc([N+](=O)[O-])c2)cc1` (centres undefined), the Potency result in [1], in assay [2], in assay [9], in [6], in [7] and in assay [8] was “inactive” throughout. Moreover, the Potency is 18.7 µM (active) in [3], 0.935 µM (active) in assay [5] and 3.32 µM (active) in assay [10].
Take `Cc1cc(C(=O)NOCCO)c(Nc2ccc(I)cc2F)n(C)c1=O`: the Potency result in [1], in assay [2] and in assay [5] was “inactive” in each case. Besides, the Potency in [9] was 0.118 µM (active); in [7], 0.0059 µM (active).
`COC(=O)[C@H](CCCN=C(N)N)NS(=O)(=O)c1ccc(C)cc1`: the Potency result in assay [1], in [2], in assay [3], in assay [5], in assay [9] and in assay [7] was “inactive” throughout. In assay [8], the Potency entry was “inactive”.
Take `CCCCCCCCc1ccc(CCC(N)(CO)CO)cc1`: the Potency result in assay [1] and in assay [2] was “inactive” each time. The Potency in assay [4] was 5.26 µM (active); in assay [5], 23.5 µM (active); in assay [9], 8.33 µM (active); in assay [10], 10.5 µM (active); in assay [7], 8.33 µM (active); in assay [8], 6.62 µM (active).
`C[C@@H](NCc1cc2ccccc2[nH]1)c1cccc2ccccc12`: the Potency entry in [1], in assay [2] and in [5] was “inactive” in each case.
In the case of `COc1cc2ncnc(Nc3cccc(Br)c3)c2cc1OC`, the Potency result in [1] and in [2] was “inactive” each time. Also, the Potency is 1.32 µM (active) in [3], 1.48 µM (active) in [4], 3.72 µM (active) in [9] and 16.6 µM (active) in assay [6].

The values above are taken from PubChem BioAssay (NCATS).
